PubChem BioAssay (EPA / NIEHS)
Results filed as inconclusive are left out. The source made the active and inactive calls. The calls were made as follows, unless noted: active = hit-call score of the fitted dose curve at least 0.9, where 1 is the maximum; inconclusive = response in the unintended direction; inactive = score below 0.9.

Tests used:
[1] = BSK_4H_Eotaxin3: BioMAP Diversity Plus: 4H Assay for Eotaxin 3 Biomarker Activity (AID 2283000; active = hit-call score of the fitted dose curve at least 0.9, where 1 is the maximum; inactive = score below 0.9); settings: primary human endothelial cells (HUVEC); actives raise or lower the signal
Outline: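 HUVEC, 24 h post-dose, ELISA for Eotaxin-3/CCL26. Gain or loss of signal fitted bidirectionally vs DMSO baseline.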

[2] = biological target: Peroxisome proliferator-activated receptor gamma (Homo sapiens) (UniProt P37231); assay: ATG_PPARg_TRANS: Attagene TRANS-FACTORIAL HepG2 Assay for human Peroxisome Proliferator-activated Receptor-gamma (PPARg) (AID 2283007)
Sequence of Peroxisome proliferator-activated receptor gamma (Homo sapiens) (P37231 whole entry, looked up, the tested form may be a part): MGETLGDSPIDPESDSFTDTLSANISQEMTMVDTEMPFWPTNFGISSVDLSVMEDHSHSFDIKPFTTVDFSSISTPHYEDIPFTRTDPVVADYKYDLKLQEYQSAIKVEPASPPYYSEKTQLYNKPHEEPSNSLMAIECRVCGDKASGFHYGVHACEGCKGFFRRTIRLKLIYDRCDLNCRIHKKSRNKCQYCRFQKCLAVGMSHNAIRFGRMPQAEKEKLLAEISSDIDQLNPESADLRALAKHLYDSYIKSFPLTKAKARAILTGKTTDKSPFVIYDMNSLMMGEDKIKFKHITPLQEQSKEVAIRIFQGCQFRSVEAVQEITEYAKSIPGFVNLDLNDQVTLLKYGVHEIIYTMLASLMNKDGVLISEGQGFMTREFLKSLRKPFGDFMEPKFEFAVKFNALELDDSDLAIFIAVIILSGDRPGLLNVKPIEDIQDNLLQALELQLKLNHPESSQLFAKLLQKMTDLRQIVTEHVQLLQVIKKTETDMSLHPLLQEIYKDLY
Outline: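 Liver-derived HepG2 cells expressing an exogenous NR-Gal4 chimera alongside GAL4-UAS reporter genes; 24 h exposure. Fluorescence of reporter RT-PCR products, separated by capillary electrophoresis, gives mRNA induction relative to DMSO.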

[3] = biological target: Nuclear receptor subfamily 1 group I member 2 (Homo sapiens) (UniProt O75469); assay: ATG_PXR_TRANS: Attagene TRANS-FACTORIAL HepG2 Assay for human Pregnane X Receptor (PXR) (AID 2283008)
Sequence of Nuclear receptor subfamily 1 group I member 2 (Homo sapiens) (O75469 whole entry, looked up, the tested form may be a part): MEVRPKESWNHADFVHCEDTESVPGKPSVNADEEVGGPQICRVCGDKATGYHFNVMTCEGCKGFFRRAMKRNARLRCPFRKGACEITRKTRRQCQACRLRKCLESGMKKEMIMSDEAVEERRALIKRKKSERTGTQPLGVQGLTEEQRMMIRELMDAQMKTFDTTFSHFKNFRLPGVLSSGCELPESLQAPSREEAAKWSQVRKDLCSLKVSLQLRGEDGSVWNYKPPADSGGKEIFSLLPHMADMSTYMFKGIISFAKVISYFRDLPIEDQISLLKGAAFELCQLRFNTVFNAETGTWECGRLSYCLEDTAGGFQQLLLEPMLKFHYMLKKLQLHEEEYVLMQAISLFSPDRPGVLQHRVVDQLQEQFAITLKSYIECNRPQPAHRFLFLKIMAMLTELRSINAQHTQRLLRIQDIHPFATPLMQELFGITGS
Outline: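 Transient HepG2 transfectants carrying multiplexed reporter transcription units; PXR activity read through a Gal4 chimera. 24 h exposure. RT-PCR/CE fluorescence; upward curve fit referenced to DMSO.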

[4] = biological target: human Retinoic Acid Receptor gamma (RARg), RARG (gene 5916) (UniProt P13631); assay: ATG_RARg_TRANS: Attagene TRANS-FACTORIAL HepG2 Assay for human Retinoic Acid Receptor gamma (RARg) (AID 2283009)
Sequence of human Retinoic Acid Receptor gamma (RARg), RARG (gene 5916) (P13631 whole entry, looked up, the tested form may be a part): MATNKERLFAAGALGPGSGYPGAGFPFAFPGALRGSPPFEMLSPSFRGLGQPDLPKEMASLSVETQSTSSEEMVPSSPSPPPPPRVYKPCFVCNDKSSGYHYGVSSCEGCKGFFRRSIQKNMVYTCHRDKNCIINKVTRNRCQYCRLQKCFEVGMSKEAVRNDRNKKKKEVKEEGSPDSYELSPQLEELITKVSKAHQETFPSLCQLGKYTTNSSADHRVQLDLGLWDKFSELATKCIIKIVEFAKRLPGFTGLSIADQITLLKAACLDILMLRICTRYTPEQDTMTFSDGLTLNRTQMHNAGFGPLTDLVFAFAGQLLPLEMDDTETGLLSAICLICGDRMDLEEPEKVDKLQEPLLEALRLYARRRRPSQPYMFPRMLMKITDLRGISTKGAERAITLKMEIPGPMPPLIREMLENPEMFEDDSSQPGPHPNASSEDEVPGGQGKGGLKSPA
Outline: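 TRANS format measured activity of exogenous NR-GAL4 fusion (RARg) in transfected HepG2 liver cells after 24 h dosing. Induced reporter RNA was detected by RT-PCR/capillary electrophoresis fluorescence, analysed in the positive direction against DMSO.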

[5] = biological target: Retinoic acid receptor RXR-alpha (Homo sapiens) (UniProt P19793); assay: ATG_RXRa_TRANS: Attagene TRANS-FACTORIAL HepG2 Assay for human Retinoid X Receptor alpha (RXRa) (AID 2283012)
Sequence of Retinoic acid receptor RXR-alpha (Homo sapiens) (P19793 whole entry, looked up, the tested form may be a part): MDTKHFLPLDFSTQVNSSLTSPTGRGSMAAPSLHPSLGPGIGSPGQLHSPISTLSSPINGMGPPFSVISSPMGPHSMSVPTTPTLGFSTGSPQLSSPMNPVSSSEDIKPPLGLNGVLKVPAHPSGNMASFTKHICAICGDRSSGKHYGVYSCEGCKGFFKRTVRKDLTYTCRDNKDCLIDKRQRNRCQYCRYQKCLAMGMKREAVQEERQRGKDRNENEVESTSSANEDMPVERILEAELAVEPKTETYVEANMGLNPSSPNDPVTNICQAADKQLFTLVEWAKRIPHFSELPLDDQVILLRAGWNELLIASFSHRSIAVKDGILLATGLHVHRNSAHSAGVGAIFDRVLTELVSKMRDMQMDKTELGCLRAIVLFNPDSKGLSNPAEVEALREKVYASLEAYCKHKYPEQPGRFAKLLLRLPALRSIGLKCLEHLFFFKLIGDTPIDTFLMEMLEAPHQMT
Outline: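 Measures exogenous chimeric NR-GAL4 activity in transfected HepG2 liver cells after 24 h of dosing. Induced reporter mRNA was detected by RT-PCR with capillary electrophoresis, and gain of signal was analysed against DMSO.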

[6] = read-out: E-selectin (Homo sapiens) (UniProt P16581); assay: BSK_3C_Eselectin: BioMAP Diversity Plus: 3C Assay for Eselectin Biomarker Activity (AID 2283015; active = hit-call score of the fitted dose curve at least 0.9, where 1 is the maximum; inactive = score below 0.9); settings: primary human endothelial cells (HUVEC); actives raise or lower the signal
Outline: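 Primary human umbilical vein endothelial cells (3C system) were dosed with chemical and cell-surface E-selectin measured by ELISA 24 h later. Bidirectional curve fitting used DMSO as negative control and baseline.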

[7] = read-out: Interleukin-1 alpha (IL1a), IL1A (gene 3552); assay: BSK_BE3C_IL1a: BioMAP Diversity Plus: BE3C Assay for Interleukin-1 alpha (IL1a) Biomarker Activity (AID 2283016; active = hit-call score of the fitted dose curve at least 0.9, where 1 is the maximum; inactive = score below 0.9); settings: primary human bronchial epithelial cells; actives raise or lower the signal
Outline: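 Signal from IL-1a ELISA, taken 24 h after chemical dosing of human bronchial epithelial cells, is compared with DMSO as baseline using bidirectional curve fitting.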

[8] = read-out: Monocyte Chemoattractant Protein-1 (MCP1), CCL2 (gene 6347); assay: BSK_3C_MCP1: BioMAP Diversity Plus: 3C Assay for Monocyte Chemoattractant Protein-1 (MCP1) Biomarker Activity (AID 2283017; active = hit-call score of the fitted dose curve at least 0.9, where 1 is the maximum; inactive = score below 0.9); settings: primary human endothelial cells (HUVEC); actives raise or lower the signal
Outline: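 Primary human umbilical vein endothelial cells (3C system) were exposed to test chemical for 24 h, after which MCP-1 was quantified by ELISA. Activity was fitted bidirectionally against DMSO as negative control and baseline.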

[9] = read-out: Human Leukocyte Antigen - DR isotype (HLADR), HLA-DRA (gene 3122); assay: BSK_3C_HLADR: BioMAP Diversity Plus: 3C Assay for Human Leukocyte Antigen - DR isotype (HLADR) Biomarker Activity (AID 2283019; active = hit-call score of the fitted dose curve at least 0.9, where 1 is the maximum; inactive = score below 0.9); settings: primary human endothelial cells (HUVEC); actives raise or lower the signal
Outline: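 Primary human umbilical vein endothelial cells (3C system) were dosed with compound and cell-surface HLA-DR was quantified by ELISA at 24 h. Activity was fitted bidirectionally against DMSO as negative control and baseline.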

[10] = biological target: human Peroxisome Proliferator-activated Receptor alpha (PPARa), PPARA (gene 5465) (UniProt Q07869); assay: ATG_PPARa_TRANS: Attagene TRANS-FACTORIAL HepG2 Assay for human Peroxisome Proliferator-activated Receptor alpha (PPARa) (AID 2283001);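 as to AC50: potency for gain of reporter signal over DMSO so agonist or activator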
Sequence of human Peroxisome Proliferator-activated Receptor alpha (PPARa), PPARA (gene 5465) (Q07869 whole entry, looked up): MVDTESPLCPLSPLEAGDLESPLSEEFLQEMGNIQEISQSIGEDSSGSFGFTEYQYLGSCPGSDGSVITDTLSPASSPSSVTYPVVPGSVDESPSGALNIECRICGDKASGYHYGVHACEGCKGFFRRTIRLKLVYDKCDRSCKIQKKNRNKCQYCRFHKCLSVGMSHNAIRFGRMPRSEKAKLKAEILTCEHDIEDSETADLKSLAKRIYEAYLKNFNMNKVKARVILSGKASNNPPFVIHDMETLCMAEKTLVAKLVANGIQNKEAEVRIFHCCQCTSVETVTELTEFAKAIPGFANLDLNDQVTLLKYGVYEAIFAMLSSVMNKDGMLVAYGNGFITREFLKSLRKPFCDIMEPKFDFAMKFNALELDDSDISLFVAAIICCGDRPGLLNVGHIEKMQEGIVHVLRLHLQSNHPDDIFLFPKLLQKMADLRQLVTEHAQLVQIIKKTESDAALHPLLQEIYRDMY
Outline: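 HepG2, transient MRTU transfection, 24 h treatment. RT-PCR → FAM labelling → capillary electrophoresis. Fit vs DMSO, positive direction.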

[11] = biological target: human Peroxisome Proliferator-activated Receptor delta (PPARd), PPARD (gene 5467) (UniProt Q03181); assay: ATG_PPARd_TRANS: Attagene TRANS-FACTORIAL HepG2 Assay for human Peroxisome Proliferator-activated Receptor delta (PPARd) (AID 2283002)
Sequence of human Peroxisome Proliferator-activated Receptor delta (PPARd), PPARD (gene 5467) (Q03181 whole entry, looked up, the tested form may be a part): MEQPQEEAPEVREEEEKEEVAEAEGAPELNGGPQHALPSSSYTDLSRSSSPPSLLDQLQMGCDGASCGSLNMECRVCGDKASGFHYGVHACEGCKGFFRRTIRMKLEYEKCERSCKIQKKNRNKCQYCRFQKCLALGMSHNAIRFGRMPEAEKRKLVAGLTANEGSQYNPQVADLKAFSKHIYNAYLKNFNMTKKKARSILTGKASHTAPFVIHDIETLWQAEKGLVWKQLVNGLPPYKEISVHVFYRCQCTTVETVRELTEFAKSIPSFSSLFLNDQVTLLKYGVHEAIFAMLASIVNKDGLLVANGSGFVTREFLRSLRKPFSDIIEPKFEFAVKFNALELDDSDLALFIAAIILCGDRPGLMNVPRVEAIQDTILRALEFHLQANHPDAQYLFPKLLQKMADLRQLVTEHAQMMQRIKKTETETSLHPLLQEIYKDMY
Outline: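 HepG2 cells transiently transfected with GAL4-UAS multiplexed reporter units driven by exogenous chimeric NR-GAL4 proteins; 24 h compound exposure. Reporter mRNA measured by RT-PCR, 6-FAM primer extension, HpaI digestion and capillary electrophoresis; gain of signal fitted relative to DMSO.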

[12] = biological target: human Retinoic Acid Receptor beta (RARb), RARB (gene 5915) (UniProt P10826); assay: ATG_RARb_TRANS: Attagene TRANS-FACTORIAL HepG2 Assay for human Retinoic Acid Receptor beta (AID 2283004)
Sequence of human Retinoic Acid Receptor beta (RARb), RARB (gene 5915) (P10826 whole entry, looked up, the tested form may be a part): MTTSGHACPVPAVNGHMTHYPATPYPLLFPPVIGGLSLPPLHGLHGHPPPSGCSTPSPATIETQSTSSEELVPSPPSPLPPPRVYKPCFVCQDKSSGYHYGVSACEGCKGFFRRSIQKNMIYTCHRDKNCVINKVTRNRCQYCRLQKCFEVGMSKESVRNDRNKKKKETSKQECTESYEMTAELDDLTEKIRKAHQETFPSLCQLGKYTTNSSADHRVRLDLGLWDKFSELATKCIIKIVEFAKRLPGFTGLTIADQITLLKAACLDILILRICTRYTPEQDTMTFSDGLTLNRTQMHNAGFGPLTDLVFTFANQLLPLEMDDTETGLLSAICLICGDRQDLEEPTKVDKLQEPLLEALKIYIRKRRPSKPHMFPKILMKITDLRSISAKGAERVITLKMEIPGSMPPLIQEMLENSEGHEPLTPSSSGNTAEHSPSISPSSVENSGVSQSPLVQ
Outline: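 HepG2 cells transiently transfected with multiplexed GAL4-UAS reporter units expressing chimeric NR–Gal4 fusions; 24 h compound exposure. Reporter mRNA quantified by RT-PCR, 6-FAM labelling, HpaI digestion and capillary electrophoresis; gain-of-signal fitted against DMSO baseline.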

[13] = biological target: human RAR-related Orphan Receptor beta (RORb), RORB (gene 6096) (UniProt Q92753); assay: ATG_RORb_TRANS: Attagene TRANS-FACTORIAL HepG2 Assay for human RAR-related Orphan Receptor beta (RORb) (AID 2283010)
Outline: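 Transfect HepG2 with multiple GAL4-UAS reporter transcription units; dose chemicals for 24 h; isolate RNA, reverse-transcribe and PCR-amplify reporter sequences; label, digest and resolve fragments by capillary electrophoresis; fit increases relative to DMSO.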

[14] = biological target: human RAR-related Orphan Receptor gamma (RORg), RORC (gene 6097) (UniProt P51449); assay: ATG_RORg_TRANS: Attagene TRANS-FACTORIAL HepG2 Assay for human RAR-related Orphan Receptor gamma (RORg) (AID 2283011)
Outline: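 Readout: reporter transcript induction (RT-PCR, fluorescent primer extension, capillary electrophoresis) after 24 h compound exposure of transiently transfected HepG2 cells carrying a RORg-Gal4 chimera and GAL4-UAS reporters; DMSO served as baseline, with increasing signal fitted.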

[15] = biological target: human Retinoid X Receptor beta (RXRb), RXRB (gene 6257) (UniProt P28702); assay: ATG_RXRb_TRANS: Attagene TRANS-FACTORIAL HepG2 Assay for human Retinoid X Receptor beta (RXRb) (AID 2283013)
Sequence of human Retinoid X Receptor beta (RXRb), RXRB (gene 6257) (P28702 whole entry, looked up, the tested form may be a part): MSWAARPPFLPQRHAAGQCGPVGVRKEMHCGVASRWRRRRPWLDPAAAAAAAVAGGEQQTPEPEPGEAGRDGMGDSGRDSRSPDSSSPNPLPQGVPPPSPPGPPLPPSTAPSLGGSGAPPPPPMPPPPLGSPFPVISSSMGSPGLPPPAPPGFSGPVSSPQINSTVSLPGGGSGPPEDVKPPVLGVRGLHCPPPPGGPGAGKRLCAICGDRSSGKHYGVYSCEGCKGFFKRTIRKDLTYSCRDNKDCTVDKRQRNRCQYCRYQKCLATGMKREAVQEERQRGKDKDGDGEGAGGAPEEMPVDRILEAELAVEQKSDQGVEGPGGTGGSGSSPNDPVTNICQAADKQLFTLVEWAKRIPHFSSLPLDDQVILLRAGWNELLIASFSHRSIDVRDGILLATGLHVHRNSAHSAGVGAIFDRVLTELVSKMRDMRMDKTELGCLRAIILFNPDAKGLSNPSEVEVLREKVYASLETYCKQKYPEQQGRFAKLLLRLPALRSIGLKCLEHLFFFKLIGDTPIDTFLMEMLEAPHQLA
Outline: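 Chimeric receptor-Gal4 activity was assessed in transiently transfected human HepG2 cells after 24 h exposure. Transcripts from GAL4-UAS reporters were quantified by fluorescent RT-PCR and capillary electrophoresis, with DMSO as negative control and baseline.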

[16] = biological target: Retinoic acid receptor alpha (Homo sapiens) (UniProt P10276); assay: ATG_RARa_TRANS: Attagene TRANS-FACTORIAL HepG2 Assay for human Retinoic Acid Receptor alpha (RARa) (AID 2283005)
Sequence of Retinoic acid receptor alpha (Homo sapiens) (P10276 whole entry, looked up, the tested form may be a part): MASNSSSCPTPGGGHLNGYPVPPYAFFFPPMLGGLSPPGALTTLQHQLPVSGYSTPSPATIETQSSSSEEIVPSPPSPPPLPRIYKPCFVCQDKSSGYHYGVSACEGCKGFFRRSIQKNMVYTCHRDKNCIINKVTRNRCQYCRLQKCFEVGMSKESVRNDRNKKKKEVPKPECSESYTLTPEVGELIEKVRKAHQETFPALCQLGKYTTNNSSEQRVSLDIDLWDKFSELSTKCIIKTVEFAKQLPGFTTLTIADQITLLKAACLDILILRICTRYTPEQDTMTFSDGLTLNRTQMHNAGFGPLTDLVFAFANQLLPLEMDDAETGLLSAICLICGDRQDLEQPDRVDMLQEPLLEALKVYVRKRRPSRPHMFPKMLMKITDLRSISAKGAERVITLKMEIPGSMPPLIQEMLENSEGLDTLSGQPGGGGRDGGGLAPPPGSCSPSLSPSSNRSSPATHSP
Outline: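 HepG2 transiently transfected with multiplex GAL4-UAS reporter units including a human RARa–GAL4 chimera; 24 h compound exposure. Reporter mRNA quantified by RT-PCR, 6-FAM labeling and capillary electrophoresis; gain of signal versus DMSO.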

[17] = biological target: human Thyroid Receptor alpha (THRa1), THRA (gene 7067) (UniProt P10827); assay: ATG_THRa1_TRANS: Attagene TRANS-FACTORIAL HepG2 Assay for human Thyroid Receptor alpha (THRa1) (AID 2283014)
Sequence of human Thyroid Receptor alpha (THRa1), THRA (gene 7067) (P10827 whole entry, looked up, the tested form may be a part): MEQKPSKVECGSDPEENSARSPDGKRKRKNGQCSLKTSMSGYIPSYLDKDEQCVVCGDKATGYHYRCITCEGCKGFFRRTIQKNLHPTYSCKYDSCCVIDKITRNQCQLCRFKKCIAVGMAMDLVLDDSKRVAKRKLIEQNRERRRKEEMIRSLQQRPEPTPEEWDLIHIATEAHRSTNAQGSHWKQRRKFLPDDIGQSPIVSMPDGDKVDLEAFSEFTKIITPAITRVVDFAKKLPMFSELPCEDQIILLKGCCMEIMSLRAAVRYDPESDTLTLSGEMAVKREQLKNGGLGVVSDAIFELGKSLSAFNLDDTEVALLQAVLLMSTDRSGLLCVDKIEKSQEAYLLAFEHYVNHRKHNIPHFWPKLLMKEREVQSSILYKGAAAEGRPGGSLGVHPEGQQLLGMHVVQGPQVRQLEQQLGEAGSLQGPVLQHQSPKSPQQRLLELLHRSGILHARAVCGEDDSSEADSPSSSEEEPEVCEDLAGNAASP
Outline: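 HepG2 cells transiently transfected with multiplexed GAL4-UAS reporter units for exogenous chimeric THRa1-Gal4; reporter mRNA measured 24 h after dosing by RT-PCR, 6-FAM labelling, HpaI digestion and capillary electrophoresis. Gain-of-signal fitted versus DMSO baseline.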

Measured: AC50

CCCCC1C(=O)N(c2ccccc2)N(c2ccccc2)C1=O
active: [2] 22.6 µM | [3] 1.01 µM
inactive: [1] | [4] | [5] | [6] | [7] | [8] | [9]

Cc1ccc(C)c(OCCCC(C)(C)C(=O)O)c1
active: [10] 37.4 µM | [3] 20.7 µM
inactive: [11] | [12] | [4] | [13] | [14] | [5] | [15]

CCCC=C(C=O)CC
inactive: [10]

CC1=NN(c2ccc(S(=O)(=O)O)cc2)C(=O)C1N=Nc1ccccc1 (stereo unspecified)
not listed: [1] | [5] | [6] | [7] | [8] | [9] | [13]
inactive: all other assays above

C=CC(=O)OCC(C)OCC(C)OCC(C)OC(=O)C=C (stereo unspecified)
inactive: [10] | [4] | [13] | [5] | [17]
active: [1] 8.38 µM | [2] 10.3 µM | [3] 9.63 µM | [6] 11 µM | [7] 21.5 µM | [8] 28.9 µM | [9] 8.55 µM

CCN(CC)c1cccc(C)c1
inactive: [10] | [11] | [16] | [3] | [4] | [14] | [15]

CC(C)CC(=O)OCc1ccccc1
inactive: [10] | [11] | [2] | [14] | [15]

C=CC(=O)O[C@H]1C[C@@H]2CC[C@@]1(C)C2(C)C
active: [3] 26.6 µM
inactive: [10] | [11] | [2] | [13] | [5] | [15] | [17]

C/C=C/C=C/CCCCCCCO
active: [11] 27.2 µM | [2] 2.64 µM
inactive: [10] | [3] | [5] | [17]

O=c1c(O)c(-c2ccc(O)cc2O)oc2cc(O)cc(O)c12
inactive: [10] | [11] | [16] | [2] | [3] | [5] | [15] | [17]

C=C[C@@]1(C)CC(=O)[C@]2(O)[C@@]3(C)[C@@H](O)CCC(C)(C)[C@@H]3[C@H](O)[C@H](OC(C)=O)[C@@]2(C)O1
inactive: [12] | [16] | [4] | [13]
active: [10] 3.28 µM | [2] 3.2 µM | [5] 26.9 µM | [15] 3.64 µM | [17] 33.4 µM

Cc1cc(C)c(C=O)c(C)c1
inactive: [10] | [11] | [2] | [4] | [5] | [15]

CCOC(=O)[C@H](O)[C@@H](O)C(=O)OCC
active: [3] 68.2 µM
inactive: [10] | [11] | [16] | [2] | [5] | [15]

CC1=CCC2CC1C2(C)C (stereo unspecified)
inactive: [10] | [12] | [16] | [3] | [4] | [13] | [15]

COC(=O)c1ccccc1C
inactive: [10] | [11] | [2] | [14]

CCCCCCCCCCCCC
inactive: [10] | [11] | [2] | [3] | [14] | [5] | [15] | [17]
